The structures appear in SMILES notation. The campaign covered roughly 2,300 compounds. About 350 (15%) were called active. Only a sample is shown. Results with a measured potency or affinity are listed apart. Unmarked numbers belong to inactive results. The rule behind the calls is not given here.

A short description of the assay: HepG2 cell cytotoxicity, dose response, cytotoxicity control for non-replicating M. tuberculosis project (AID 489018).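 Note: HepG2 human liver cells; 100% = vehicle-treated cells and 0% = background signal.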 To be noted: series mostly up to 20 µM; viability: at the top concentration.
With `C/C(=N\NC(=O)CCc1ccccc1)C1C(=O)c2ccccc2C1=O`, the “viability” value is 91.1% [at 5 µM].
On to `NC(=O)N/N=C\c1cc(Br)ccc1O`, for which the “viability” value was 92.2%.
For the compound `Cc1cc(C(=O)N/N=C/c2cccc(Cl)c2Cl)no1`, the “viability” value is 105%.
For `O=C(CCc1ccccc1)NC1C2CC3CC(C2)CC1C3` (stereo not given) the value was 105%; for `CN1CC(=O)NC1=NC(=O)C12CC3CC(CC(C3)C1)C2`, 96.6%; for `O=C(NNC(=O)c1cnccn1)c1ccc(Cl)c(Cl)c1`, 87.6% [at 5 µM].
For the compound `Cn1cnc([N+](=O)[O-])c1Sc1ccc(Br)cc1`, the “viability” value was 78.3%.
For `CCc1ccc(N2CCN(CCNC(=O)Nc3ccc(OC)cc3)CC2)cc1` the value was 92.9%; for `O=C(OCc1cccc([N+](=O)[O-])c1)c1ccc2ccccc2n1`, 104%; for `O=c1c2c([N+](=O)[O-])cc([N+](=O)[O-])cc2nc2ccccn12`, 100%.
For `CCOC(=O)C(=O)NC12CC3CC(CC(C3)C1)C2` the value was 84.6%; for `O=C(CCCOc1ccccc1)OCn1nnc2ccccc2c1=O`, 110%.
Take `CCOc1ccc2ccccc2c1/C=N/NC(=O)c1ccncc1`: the “viability” value was 94.8%.
For `COc1ccc(NC(=O)Nc2ccc(O)c3ccccc23)cc1` the value was 102% [at 5 µM].
For `CCS(=O)(=O)c1ncc(Cl)c(C(=O)Nc2ccc(S(=O)(=O)N(C)c3ccccc3)cc2)n1`, the “viability” value was 81.2% [at 5 µM].
For `CCOC(=O)c1c(NC(=O)COC(=O)c2ccccn2)sc2c1CCC2` the value was 114%; for `Clc1ccc(OCCOCCN2CCc3ccccc3C2)c(Cl)c1`, 94.3% [at 5 µM].
For `CC(C)OC(=O)C(C)Oc1ccc(C(=O)NCCc2ccccc2)cc1` (stereo not given) the value was 91.1%.
Turning to `CC1(C)OC(c2ccccc2)=C/C(=C\C=N\NC(=O)c2ccncc2)O1`, the “viability” value is 91.1%.
As to `CN(C)CCC(=O)N1c2ccccc2Sc2ccc(Cl)cc21`, the “viability” value was 102%.
For `Cc1ccc2nc(N(CCCN(C)C)C(=O)c3ccc4c(c3)CCCC4)sc2c1`, the “viability” value is 87.7% [at 5 µM].
The value for `CCc1ccc(OCC(=O)NNC(=O)c2cnccn2)c(Br)c1` was 98.8%; that for `O=C(N/N=C\c1ccc(Cl)s1)C1COc2ccccc2O1` (stereo not given) was 97.2% [at 5 µM]; that for `Clc1ccc(N=c2ssnc2Cl)nc1` was 96.6%.
As to `S=C1SCN(Cc2ccco2)CN1Cc1ccco1`, the “viability” value is 90.5%.
In the case of `CN(C)S(=O)(=O)c1ccc(C(=O)Oc2ccccc2)cc1`, the “viability” value is 91%.
As for `CCC(C)[C@H]1CN=C(N)N1CCc1cccc2ccccc12` (stereo not given in full), the “viability” value was 85.5%.
For `Cc1cc(-c2c(C)[nH]n(-c3ccccc3)c2=O)n[nH]1` the value was 72.7%; for `COc1ccc2oc(=O)c(/C(C)=N/NC(=O)c3ccncc3)cc2c1`, 104%.
The value for `C/C(=N\Nc1nc2ccccc2nc1C)c1ccccc1O` was 91.6%.
For `N=c1oc2ccc(Cl)cc2cc1C(=O)NC1CCCCCC1` the value was 87.9%; for `O=C(Oc1ccc(F)cc1)c1ccc2c(=O)n3c(nc2c1)CCC3`, 96.7%; for `Cc1ccc(-c2nnc(SCC#CCOC(=O)c3ccco3)o2)cc1`, 104%.
As for `CCOC(=O)C1=C(C)C/C(=N\NC(=O)c2ccccc2O)CC1`, the “viability” value was 81.2%.
For `Cc1cc(C)nc(Sc2ncnc(N)c2[N+](=O)[O-])n1` the value was 80.1%.
The value for `Oc1ccccc1-c1nnc(COc2ccccc2)o1` was 89.6%; that for `CC(C)N1CCc2c(sc(NC(=O)CCS(=O)(=O)c3ccccc3)c2C#N)C1` was 104%.
For `CNC(=O)COC(=O)c1ccc(-c2nc3ccccc3s2)s1` the value was 91.7%.
As to `CCCCNC(=O)Nc1nnc(-c2ccc(OCC)cc2)o1`, the “viability” value was 100%.
Take `Cc1ccc(CCC(=O)Nc2ccc(C)c(C)c2)o1`: the “viability” value is 97.3%.
Take `Cc1ccc(C(=O)Nc2nnc(C3=COCCO3)o2)cc1C`: the “viability” value was 87.5%.
Regarding `C/C(=C\C(=O)c1ccc(Br)cc1)NNC(=O)c1ccccc1`, the “viability” value was 70.2%.
For `Cc1n[nH]c(=S)n1/N=C/c1ccc(OCc2ccc(Cl)cc2Cl)cc1` the value was 103%; for `CC(C)(C)c1csc(NC(=O)c2ccccc2O)n1`, 82.3%; for `O=C(O)c1ccccc1-c1ccccc1C(=O)Nc1nc2ccccc2s1`, 105% [at 5 µM].
As for `Cc1ccc2c(c1)C(=O)C(=O)N2CCCOc1ccccc1`, the “viability” value is 108%.
The value for `CCCn1c(NC(=O)c2ccc([N+](=O)[O-])o2)nc2ccccc21` was 91.1%; that for `COC(=O)c1ccc(C(=O)NC2CCCc3c2cnn3-c2cc(F)cc(F)c2)nc1` (stereo not given) was 74%; that for `O=C(COC(=O)c1cccc(C(F)(F)F)c1)NCc1ccccc1` was 99.9%.
For `COC(=O)C1=C(C)N(CC2CC2)C(=NCc2cccc(Cl)c2)N[C@H]1c1ccccc1` the value was 76.5%.
For `CCOC(=O)COc1cc(N)c(Cl)cc1Cl` the value was 80.8%.
In the case of `CC(C)C1O/C(=N/C(=O)Nc2ccc(Cl)c(Cl)c2)NC1=O` (stereo not given), the “viability” value was 95.4%.
For `O=c1c2ccccc2sn1-c1ccccc1` the value was 93.9%; for `COC(=O)COc1ccc2cc(-c3ccc(OC)cc3)c(=O)oc2c1`, 105%; for `CC(C)(C)NC(=O)C(=O)NNC(=O)c1ccc(C(C)(C)C)cc1`, 88.5%.
For `C#CCSc1nnc(-c2cccc3ccccc23)o1` the value was 85.7%; for `N#Cc1ccc(COC(=O)CCc2c[nH]c3ccccc23)cc1`, 108%.
Regarding `O=C(COC(=O)CCc1c[nH]c2ccccc12)NCc1ccc2c(c1)OCO2`, the “viability” value was 109%.
Regarding `COc1ccc(OC(=O)CCc2c[nH]c3ccccc23)cc1`, the “viability” value was 103%.
As to `O=C(COC(=O)CCc1c[nH]c2ccccc12)NCc1ccc(Cl)cc1`, the “viability” value was 108%.
